Assay results: PubChem BioAssay AID1159580 (chemical genetic matrix, 2015)
Screen size: about 5,500 compounds; about 2,000 (36%) were called active. Roughly 18% stayed inconclusive and do not appear here. Cut-off read from the data, not from the text of the source: active = normalized growth mostly below about 0.91 (no sharp cut-off); inconclusive = no clear call, values can overlap the other calls; inactive = mostly above about 0.92. This is one part of the list.

Test: chemical genetic growth profiling, strain panel (AID 1159580);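 note: tested at 20 µM; growth read once vehicle control cultures reached saturation at 30 °C; 1 = growth at the plate median or of vehicle wells; lower values mean less growth of the strain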
Conditions: growth OD

Measured: normalized growth

S=C=NCc1ccccc1
inactive: S. cerevisiae deletion strains, locus YOL012C, strain htz1 0.273
active: S. cerevisiae deletion strains, locus YJR075W, strain HOC1, active compounds read low 0.0711 | S. cerevisiae deletion strains, locus YKL009W, strain mrt4, active compounds read low 0.0801 | S. cerevisiae deletion strains, locus YKL068W, active compounds read low 0.107 | S. cerevisiae deletion strains, locus YKL085W, strain MDH1 (second series), active compounds read low 0.0485 | S. cerevisiae deletion strains, locus YKL085W, strain MDH1, active compounds read low 0.0485 | S. cerevisiae deletion strains, locus YKL160W, strain elf1, active compounds read low 0.0853 | S. cerevisiae deletion strains, locus YKL190W, strain CNB1, active compounds read low 0.0505 | S. cerevisiae deletion strains, locus YKR001C, strain vps1, active compounds read low 0.0646 | S. cerevisiae deletion strains, locus YKR026C, strain gcn3, active compounds read low 0.0866 | S. cerevisiae deletion strains, locus YKR091W, strain srl3, active compounds read low 0.0761 | S. cerevisiae deletion strains, locus YLL001W, strain dnm1, active compounds read low 0.133 | S. cerevisiae deletion strains, locus YLL026W, active compounds read low 0.0653 | S. cerevisiae deletion strains, locus YLL041C, strain sdh2, active compounds read low 0.0963 | S. cerevisiae deletion strains, locus YLR027C, strain aat2, active compounds read low 0.0701 | S. cerevisiae deletion strains, locus YLR039C, strain RIC1, active compounds read low 0.095 | S. cerevisiae deletion strains, locus YLR058C, strain SHM2, active compounds read low 0.0484 | S. cerevisiae deletion strains, locus YLR102C, strain apc9, active compounds read low 0.0598 | S. cerevisiae deletion strains, locus YLR113W, strain HOG1, active compounds read low 0.303 | S. cerevisiae deletion strains, locus YLR221C, strain rsa3, active compounds read low 0.0763 | S. cerevisiae deletion strains, locus YLR258W, strain gsy2, active compounds read low 0.0685 | S. cerevisiae deletion strains, locus YLR262C, strain YPT6 (second series), active compounds read low 0.338 | S. cerevisiae deletion strains, locus YLR262C, strain YPT6, active compounds read low 0.107 | S. cerevisiae deletion strains, locus YLR268W, strain sec22, active compounds read low 0.0685 | S. cerevisiae deletion strains, locus YLR320W, strain mms22, active compounds read low 0.126 | S. cerevisiae deletion strains, locus YLR330W, strain CHS5, active compounds read low 0.0521 | S. cerevisiae deletion strains, locus YLR342W, strain FKS1 (second series), active compounds read low 0.0771 | S. cerevisiae deletion strains, locus YLR342W, strain FKS1, active compounds read low 0.129 | S. cerevisiae deletion strains, locus YLR357W, strain rsc2, active compounds read low 0.208 | S. cerevisiae deletion strains, locus YLR370C, strain arc18, active compounds read low 0.2 | S. cerevisiae deletion strains, locus YLR371W, strain rom2, active compounds read low 0.0645 | S. cerevisiae deletion strains, locus YLR384C, strain iki3, active compounds read low 0.101 | S. cerevisiae deletion strains, locus YLR418C, strain cdc73, active compounds read low 0.105 | S. cerevisiae deletion strains, locus YML016C, strain PPZ1, active compounds read low 0.0508 | S. cerevisiae deletion strains, locus YML032C, strain rad52, active compounds read low 0.068 | S. cerevisiae deletion strains, locus YML120C, strain ndi1, active compounds read low 0.0743 | S. cerevisiae deletion strains, locus YML124C, strain tub3, active compounds read low 0.0581 | S. cerevisiae deletion strains, locus YMR058W, strain fet3, active compounds read low 0.102 | S. cerevisiae deletion strains, locus YMR078C, strain ctf18, active compounds read low 0.0763 | S. cerevisiae deletion strains, locus YMR125W, strain sto1, active compounds read low 0.118 | S. cerevisiae deletion strains, locus YMR129W, active compounds read low 0.115 | S. cerevisiae deletion strains, locus YMR205C, strain PFK2, active compounds read low 0.175 | S. cerevisiae deletion strains, locus YMR223W, strain ubp8, active compounds read low 0.0652 | S. cerevisiae deletion strains, locus YMR231W, strain pep5, active compounds read low 0.159 | S. cerevisiae deletion strains, locus YMR263W, strain SAP30, active compounds read low 0.0638 | S. cerevisiae deletion strains, locus YMR307W, strain GAS1, active compounds read low 0.128 | S. cerevisiae deletion strains, locus YNL067W, strain RPL9B, active compounds read low 0.0559 | S. cerevisiae deletion strains, locus YNL071W, strain lat1, active compounds read low 0.0773 | S. cerevisiae deletion strains, locus YNL128W, strain TEP1, active compounds read low 0.061 | S. cerevisiae deletion strains, locus YNL153C, strain GIM3, active compounds read low 0.0485 | S. cerevisiae deletion strains, locus YNL183C, strain NPR1, active compounds read low 0.784 | S. cerevisiae deletion strains, locus YNL209W, strain ssb2, active compounds read low 0.172 | S. cerevisiae deletion strains, locus YNL233W, strain BNI4, active compounds read low 0.054 | S. cerevisiae deletion strains, locus YNL248C, strain rpa49, active compounds read low 0.0817 | S. cerevisiae deletion strains, locus YNL250W, strain rad50, active compounds read low 0.0774 | S. cerevisiae deletion strains, locus YNL271C, strain bni1, active compounds read low 0.0636 | S. cerevisiae deletion strains, locus YNL298W, strain CLA4, active compounds read low 0.0658 | S. cerevisiae deletion strains, locus YNL307C, strain MCK1, active compounds read low 0.109 | S. cerevisiae deletion strains, locus YNL322C, strain KRE1 (second series), active compounds read low 0.0969 | S. cerevisiae deletion strains, locus YNL322C, strain KRE1, active compounds read low 0.0496 | S. cerevisiae deletion strains, locus YNR049C, strain mso1, active compounds read low 0.0995 | S. cerevisiae deletion strains, locus YNR052C, strain pop2, active compounds read low 0.0721 | S. cerevisiae deletion strains, locus YOL006C, strain TOP1, active compounds read low 0.101 | S. cerevisiae deletion strains, locus YOL147C, strain pex11, active compounds read low 0.0554 | S. cerevisiae deletion strains, locus YOR001W, strain rrp6, active compounds read low 0.0775 | S. cerevisiae deletion strains, locus YOR061W, strain CKA2, active compounds read low 0.0465 | S. cerevisiae deletion strains, locus YOR069W, strain VPS5, active compounds read low 0.048 | S. cerevisiae deletion strains, locus YOR070C, strain gyp1, active compounds read low 0.106 | S. cerevisiae deletion strains, locus YOR080W, strain dia2, active compounds read low 0.169 | S. cerevisiae deletion strains, locus YOR083W, strain WHI5, active compounds read low 0.0989 | S. cerevisiae deletion strains, locus YOR106W, strain vam3, active compounds read low 0.115 | S. cerevisiae deletion strains, locus YOR136W, strain idh2, active compounds read low 0.0696 | S. cerevisiae deletion strains, locus YOR144C, strain elg1, active compounds read low 0.0548 | S. cerevisiae deletion strains, locus YOR184W, strain ser1, active compounds read low 0.0749 | S. cerevisiae deletion strains, locus YOR231W, strain MKK1, active compounds read low 0.183 | S. cerevisiae deletion strains, locus YOR265W, strain rbl2, active compounds read low 0.081 | S. cerevisiae deletion strains, locus YOR270C, strain vph1, active compounds read low 0.135 | S. cerevisiae deletion strains, locus YOR290C, strain snf2, active compounds read low 0.0951 | S. cerevisiae deletion strains, locus YOR316C, strain cot1, active compounds read low 0.0582 | S. cerevisiae deletion strains, locus YPL051W, strain arl3, active compounds read low 0.0938 | S. cerevisiae deletion strains, locus YPL055C, strain LGE1, active compounds read low 0.0848 | S. cerevisiae deletion strains, locus YPL078C, strain atp4, active compounds read low 0.0881 | S. cerevisiae deletion strains, locus YPL106C, strain sse1, active compounds read low 0.222 | S. cerevisiae deletion strains, locus YPL240C, strain hsp82, active compounds read low 0.0863 | S. cerevisiae deletion strains, locus YPL241C, strain CIN2, active compounds read low 0.0506 | S. cerevisiae deletion strains, locus YPL256C, strain CLN2, active compounds read low 0.219 | S. cerevisiae deletion strains, locus YPR119W, strain clb2, active compounds read low 0.0611 | S. cerevisiae deletion strains, locus YPR141C, strain kar3, active compounds read low 0.0705 | S. cerevisiae deletion strains, locus YPR163C, strain tif3, active compounds read low 0.07 | S. cerevisiae deletion strains, locus YPR167C, strain met16, active compounds read low 0.0606 | S. cerevisiae deletion strains, strain wtn01, active compounds read low 0.0609 | S. cerevisiae strains, strain wild type, active compounds read low 0.0473
